High-throughput results: PubChem, National Center for Advancing Translational Sciences (NCATS)
HP1b binding inh – HTS for Inhibitors of HP1-beta Chromodomain Interactions with Methylated Histone Tails. Chromobox protein homolog 1 (Homo sapiens), P83916. AlphaScreen HP1-beta / biotin-H3K9me3 peptide binding. Potency, µM (titrated, usually from 114 µM), most hits filed as inhibitors. hit rate 0.56% among 390,000; note: nearly all actives have a fitted effect of over 70% in size
Target sequence (P83916 whole entry, looked up): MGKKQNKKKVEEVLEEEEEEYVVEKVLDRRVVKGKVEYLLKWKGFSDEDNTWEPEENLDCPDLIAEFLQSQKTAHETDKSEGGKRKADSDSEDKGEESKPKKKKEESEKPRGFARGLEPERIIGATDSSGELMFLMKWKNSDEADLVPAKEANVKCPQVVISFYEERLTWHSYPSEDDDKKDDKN
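HP1-beta protein (50 nM final) preincubated 30 min at room temperature with biotinylated H3(1-18)K9me3 peptide (50 nM) in PBS pH 7.4, 0.01% Tween-20, then compound added for 30 min. AlphaScreen streptavidin donor/nickel chelate acceptor beads (10 ug/mL final), 30 min dark, luminescence read.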
PLK1 PBD block – qHTS for Inhibitors of PLK1-PDB (polo-like kinase 1 - polo-box domain): Primary Screen; Plk1 PBD binding of FITC phosphopeptide, fluorescence polarization; Potency, µM, actives largely listed as inhibitors; hit rate 2.8% among 360,000; AID 720504, 2013; Serine/threonine-protein kinase PLK1 (Homo sapiens), P53350; note: series mostly up to about 57 µM; nearly all actives have a fitted effect of over 65% in size
PI5P4Ka inh – qHTS for Inhibitors of phosphatidylinositol 5-phosphate 4-kinase (PI5P4K) | Phosphatidylinositol 5-phosphate 4-kinase type-2 alpha (Homo sapiens), P48426 | PI5P4Kalpha enzyme, ADP-Glo luminescence, 60 min; stronger effect = lower value | max response, % | hit rate 1.2% among 330,000; active = max response of -50% or lower; inconclusive = between -30% and -50%; inactive = -30% or higher; note: value at the top dose of about 77 µM
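Compounds were pin-transferred onto PI5P4Kalpha and substrate in HEPES pH 7.4 buffer with EGTA, CHAPS and 5% DMSO. ATP (5 microM final) started the reaction, which ran 60 minutes at room temperature before ADP-Glo detection.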
JMJD2A Tudor – qHTS Assay for Inhibitors of JMJD2A-Tudor Domain. Lysine-specific demethylase 4A (Homo sapiens), O75164. Potency, µM (top dose mostly 114 µM), actives largely listed as inhibitors. AID 504339, 2011. hit rate 4.4% among 390,000. AlphaScreen JMJD2A-Tudor / H3K4me3 peptide binding; note: nearly all actives have a fitted effect of over 50% in size
G9a block – qHTS Assay for Inhibitors of Histone Lysine Methyltransferase G9a; G9a H3K9 monomethylation, AlphaScreen, 2 h; Potency, µM (top dose mostly 102 µM), most hits filed as inhibitors; hit rate 8.8% among 350,000; note: nearly all actives have a fitted effect of over 75% in size
Target sequence (Q96KQ7 913-1193 limits assumed): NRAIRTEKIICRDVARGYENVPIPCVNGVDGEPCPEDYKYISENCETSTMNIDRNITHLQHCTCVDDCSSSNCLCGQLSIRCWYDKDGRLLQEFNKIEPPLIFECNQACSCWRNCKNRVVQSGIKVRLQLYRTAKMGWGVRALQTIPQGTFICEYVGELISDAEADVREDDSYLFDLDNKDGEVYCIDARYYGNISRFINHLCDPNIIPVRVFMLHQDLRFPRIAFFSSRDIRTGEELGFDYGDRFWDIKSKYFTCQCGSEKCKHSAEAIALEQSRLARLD
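Quantitative HTS format: methyltransferase activity on a biotin-tagged H3K9 peptide is measured by AlphaScreen, using a rabbit anti-monomethyl-H3K9 antibody with streptavidin donor and anti-IgG acceptor beads. Final levels are 20 nM enzyme, 500 nM peptide, 20 uM SAM; 2 h RT.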
BAZ2B inh – qHTS Assay for Inhibitors of BAZ2B; Bromodomain adjacent to zinc finger domain protein 2B (Homo sapiens), Q9UIF8; AlphaScreen BAZ2B-H3K14Ac peptide displacement; Potency, µM (series often up to 114 µM), hits mostly inhibitors; hit rate 4.4% among 360,000; AID 504333, 2011; note: nearly all actives have a fitted effect of over 60% in size
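Complex of BAZ2B and biotin-H3K14Ac (50 nM apiece) forms over 30 min at RT, then faces library compounds up to 110 uM for another 30 min; AlphaScreen beads added, 20 min dark incubation, luminescence read.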
Large screens that a line does not name were inactive. A selection: hits, their analogues and other compounds. The true share with any hit is near 12%. Unless noted, calls come from the whole dose curve; as a rule, active = well fitted curve in the direction sought with a large enough effect; inconclusive = small, poorly fitted or top-dose-only effect, or another doubt; inactive = no such curve, though single readings can be large; an effect the other way counts as inactive or inconclusive.

Cc1ccc2c(N)c(C(=O)N(c3ccccc3)c3ccccc3)sc2n1	G9a block 14µM (no result: PI5P4Ka inh)
CCCn1c(=N)n(CC(=O)c2ccc(Cl)cc2)c2ccccc21	none
COc1ccccc1NC(=O)c1ccc(NC(=O)CSc2n[nH]c(N)n2)cc1	PLK1 PBD block 30µM, G9a block inconclusive
CCO/C=C1\C(=O)N(CC)c2ccccc21	none
CCOc1ccc(CNC(=O)C2CCN(S(=O)(=O)c3ccc4c(ccn4C)c3)CC2)cc1	none (no result: PLK1 PBD block, PI5P4Ka inh)
CCC(c1nnnn1CCc1ccccc1)N1CCN(C(=O)c2ccco2)CC1 (stereo not drawn)	G9a block 50.1µM, BAZ2B inh 50.1µM
C/C(N)=C(/C#N)C(=O)COC(=O)c1cc(-c2ccc(Br)cc2)nc2ccccc12	G9a block 1.8µM
CC(=O)Nc1sc(N/N=C\c2ccccc2F)nc1-c1cccs1	HP1b binding inh inconclusive, JMJD2A Tudor inconclusive, G9a block 10µM
CN=c1scc(C)n1/N=C/c1ccc(O)cc1O	JMJD2A Tudor inconclusive, BAZ2B inh 40µM
Cc1cccc(Cn2nc(C)n3c(cc4cc(C)ccc43)c2=O)c1	none (no result: PLK1 PBD block, PI5P4Ka inh)
Cc1ccc(NC(=O)C2CCCN2S(=O)(=O)c2ccc3c(c2)CCCC(=O)N3)cc1C (stereo not drawn)	none (no result: PLK1 PBD block, PI5P4Ka inh)
COc1cccc(/C=N/N2CCN(c3ccncc3S(=O)(=O)N3CCCCC3)CC2)c1	HP1b binding inh inconclusive, JMJD2A Tudor inconclusive, G9a block 50µM, BAZ2B inh 40µM
CCOC(=O)C1CCN(c2nc3ccccc3n2CC(=O)c2ccccc2)CC1	none
O=C(NNc1ccc(Cl)cc1)c1c(F)cccc1Cl	G9a block 44.7µM
CCCCCn1c(N)c(-c2nc3ccccc3o2)c2c([N+](=O)[O-])nn(CC)c(=O)c21	HP1b binding inh inconclusive, JMJD2A Tudor inconclusive, BAZ2B inh inconclusive
CCCN(CCC)Cc1c(C(=O)N/N=C/c2c[nH]c3ccccc23)nnn1-c1nonc1N	PI5P4Ka inh -63
COc1ccc(O)c(/C=N/n2c(-c3ccco3)csc2=Nc2cccnc2)c1	BAZ2B inh inconclusive
CC1(C)CC2CC(C)(CN2c2ncnc3ccccc23)C1 (stereo not drawn)	none (no result: PI5P4Ka inh)
O=C(O)COCC(=O)NCc1csc2ccccc12	G9a block 50.1µM
COc1ccc(NC(=S)NC(NC(=O)c2cccc3ccccc23)C(Cl)(Cl)Cl)c([N+](=O)[O-])c1 (stereo not drawn)	JMJD2A Tudor inconclusive, G9a block 45µM, BAZ2B inh inconclusive (no result: PI5P4Ka inh)
Nc1ccc(-c2n[nH]c(=O)c3ccccc23)cc1N	G9a block 8.9µM (no result: PI5P4Ka inh)
CCN(CC)C(=O)CSc1nc(C)cc(C)c1C#N	PLK1 PBD block inconclusive, G9a block inconclusive
CCn1c(=O)n(CC)c2cc(N3CCCC3)c(NC(=O)c3ccccc3C)cc21	JMJD2A Tudor inconclusive, G9a block 50µM, BAZ2B inh inconclusive
Cc1ccc(OCCCNC2CCCC2)cc1	JMJD2A Tudor 22.4µM, G9a block 12.6µM, BAZ2B inh inconclusive
CCOC(=O)C1CCN(C2=NC(=O)/C(=C/c3ccc(O)cc3)S2)CC1	PLK1 PBD block inconclusive, G9a block 40µM
CN1CCc2ccc3c4c2[C@]1(C)Cc1cccc(c1-4)OCO3	none (no result: HP1b binding inh, PLK1 PBD block, PI5P4Ka inh, G9a block, BAZ2B inh)
CCN(CC(=O)Nc1cccc(OC)c1)C(=O)C1CC(=O)N(Cc2ccccc2Cl)C1 (stereo not drawn)	none (no result: HP1b binding inh, JMJD2A Tudor, G9a block, BAZ2B inh)
CCOc1ccccc1O[C@@H](c1ccccc1)[C@@H]1CNCCO1	none (no result: HP1b binding inh, PLK1 PBD block, PI5P4Ka inh, JMJD2A Tudor, BAZ2B inh)
COc1ccc(CN2CCNC(=O)C2CC(=O)NCC2CCOCC2)c(F)c1 (stereo not drawn)	G9a block 79.4µM
COc1ccc(-c2nc3scc(CCNS(=O)(=O)c4ccc(F)cc4C)n3n2)cc1	none (no result: PLK1 PBD block, PI5P4Ka inh)
Cn1cccc1Cc1nnc(SCC(=O)N2CCc3ccccc32)n1-c1ccc(F)cc1	HP1b binding inh inconclusive, PLK1 PBD block inconclusive
O=C(COc1cccc(Cl)c1)NNC(=S)Nc1ccccc1	HP1b binding inh inconclusive, PLK1 PBD block 24µM, G9a block 7.1µM
